Source: PubChem BioAssay
Where “and” joins values, the source holds several entries; their conditions need not be identical. Equal values may be shown once. Calls of active or inactive are those of the source. Unless noted, how the calls were made is not given here.

Columns and labels:
[1] = compounds altering circadian rhythm period length – cell-based, LOPAC library, luminescence reporter (AID 2774); settings: circadian reporter cells, at 7 µM, actives lie on both sides;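 further: values are relative to mean of DMSO wells on each plate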
[2] = system: Hepatitis C virus NS3 helicase; experiment: blockers of NS3h binding to ssDNA – biochemical, fluorescence polarization, LOPAC1280 library, primary screen (AID 687035; in the data active means inhibition above about 37%); settings: Purified HCV NS3 helicase, Cy5-dT15 ssDNA binding fluorescence polarization; stronger effect = higher value; concentration not given here
[3] = compounds altering Cy5-DNA-NS3h complex signal – biochemical, LOPAC1280, artefact control for HCV NS3 helicase inhibitor project (AID 687037); settings: Cy5-DNA-NS3h complex fluorescence interference counterscreen
[4] = system: Aerobactin synthetase IucA (Klebsiella pneumoniae); experiment: inhibition of K. pneumoniae IucA enzyme – biochemical, Tocris library, absorbance (AID 1345561); settings: purified IucA enzyme assay, absorbance (OD) read-out; stronger effect = lower value;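 tested at 8 µM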;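 further: 100% = enzyme without compound and 0% = no enzyme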
[5] = viability loss with induced miR-34 in A549 – imaging, A549 dox-inducible miR-34, nuclei and caspase counts, primary screen (AID 1347080;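 active means compounds whose cell count with miR-34 switched on is under 0.7 times the count with it off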); settings: A549 miR-34 inducible, Hoechst nuclei count, 48 h
[6] = chitosan synthesis blockers in C. neoformans – flow cytometry, Cibacron Brilliant Red staining (AID 1347148); settings: Cryptococcus neoformans chitosan, stronger effect = lower value; at 10 µM unless noted;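 further: compound exposure lasted three days at 37 degrees C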
[7] = blockers of cellular phospholipid synthesis – cell-based, LOPAC library, screen 4, primary screen (AID 1347384); settings: animal cells, phospholipid biosynthesis inhibition screen; at 10 µM
[8] = galactose survival enhancers in mitochondrial complex I cybrids – cell-based, galactose medium, ATP luminescence, primary screen (AID 1645843;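 active means z-score of at least 1.8 in each of two replicates, scored against plate mean and spread of sample wells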;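 further: positive z means more ATP and so rescue of galactose-driven cybrid death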); settings: complex I mutant cybrid cells, 72 h, stronger effect = higher value
[9] = MELAS cybrid and Rieske KO viability enhancers – cell-based, MELAS cybrids, Rieske KO mouse fibroblasts, CellTiter-Glo, primary screen (AID 1508586;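 active means mean z-score across replicates of 1.96 or higher in either the MELAS or the Rieske mutant cell line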;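 further: z relative to plate mean and SD of compound and empty wells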); settings: low glucose
[10] = compounds altering viability of human ES cells (AID 493140); settings: human embryonic stem cell survival screen; stronger effect = higher value;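 further: cells exposed to compounds for four days before counting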
[11] = compounds altering HSF1 focus formation in cells – imaging, Selleck Cancer Library (AID 1347162; in the data active means plate-normalised HSF1 focus index below about 0.46); settings: human cells, HSF1 nuclear foci imaging, at 10 µM; SSMD: measured here: HSF1 foci SSMD mean; cell count: measured here: cell number; plate-normalised HSF1 focus index: stronger effect = lower value
[12] = P. berghei load reduction in hepatocytes – cell-based, HepG2, luciferase luminescence, HepG2 viability, primary screen (AID 624349; in the data active means parasite load remaining mostly below about 12%, no sharp cut-off; inactive means mostly above about 10%;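 further: 100% = mean of DMSO negative control wells on the same plate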); settings: P. berghei liver stage in HepG2, luciferase luminescence, concentration not given here; parasite load remaining: stronger effect = lower value; viability: measured here: HepG2 viability without parasites
[13] = drug combination growth inhibition, ovarian cancer – cell-based, oncology-focused library, rucaparib conditional, profiling panel (AID 1508598;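 active means normalized viability below 100% at a tested concentration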); settings: patient-derived ovarian cancer cells, CellTiter-Glo viability, 144 h, stronger effect = lower value
[14] = stronger effect = lower value, cell number ratio, induced over uninduced
[15] = measured here: relative caspase fold change +Dox/-Dox
[16] = measured here: total cells with miR-34 induction, stronger effect = lower value
[17] = measured here: total cells without miR-34 induction
[18] = MELAS cybrid survival, CellTiter-Glo 48 h, stronger effect = higher value
[19] = Rieske KO mouse fibroblast survival, CellTiter-Glo 72 h

S=C(S)OC1CC2CC1C1CCCC21 (stereo not drawn)
10600 and 4560 and 8830: cell count [5, 16]
10600 and 5380 and 9060: cell count [5, 17]
inactive: period change [1] -0.18 h | inhibition [2] -2% | fluorescence ratio (interference) [3] 1 | remaining activity [4] 120% | fold change [5, 14] 0.999 and 0.847 and 0.975 | fold fluorescence [6] 5.66 [at 187.6 µM] | outcome [7] | z-score [8] -0.025 and -0.095
0.874 and 0.927 and 0.9: fold change [5, 15]

S=C(S)N1CCCC1
1.02 and 0.891: fold change [5, 15]
6850 and 8740: cell count [5, 16]
7680 and 9010: cell count [5, 17]
inactive: period change [1] 0.08 h | inhibition [2] -2% | fluorescence ratio (interference) [3] 1 | remaining activity [4] 87.7% | fold change [5, 14] 0.892 and 0.97 | outcome [7] | z-score [8] -1.38 and -1.23

COc1ccc(CCN(C)CCc2ccc(OC)c(OC)c2)cc1OC
inactive: period change [1] 0.045 h | inhibition [2] -1% | fluorescence ratio (interference) [3] 1 | remaining activity [4] 104% | fold change [5, 14] 0.949 and 0.925 and 0.899 | fold fluorescence [6] 2.96 [at 139.1 µM] | outcome [7] | z-score [8] -0.285 and -0.27
9310 and 6560 and 9840: cell count [5, 17]
1.08 and 1.5 and 0.778: fold change [5, 15]
8830 and 6070 and 8850: cell count [5, 16]

COc1ccccc1N1CCN(CCN2C(=O)CC3(CCCC3)CC2=O)CC1
-0.237: z-score [9, 19]
inactive: period change [1] -0.035 h | inhibition [2] -5% | fluorescence ratio (interference) [3] 1 | remaining activity [4] 96.2% | fold change [5, 14] 1.01 and 0.904 and 0.921 | outcome [7] | z-score [9, 18] -0.152 | z-score [8] -0.235 and -0.615
10300 and 7050 and 8240: cell count [5, 16]
10200 and 7800 and 8940: cell count [5, 17]
1.78 and 0.65 and 0.553: fold change [5, 15]

O=S(=O)(c1cccc2c(Cl)cccc12)N1CCCNCC1
inactive: period change [1] 0.09 h | survival [10] 62 | inhibition [2] -2% | fluorescence ratio (interference) [3] 1 | remaining activity [4] 97.3% | fold change [5, 14] 1.19 and 0.923 and 0.938 | fold fluorescence [6] 11.9 [at 153.9 µM] | outcome [7] | z-score [8] -0.995 and -0.78
6430 and 3010 and 7700: cell count [5, 16]
1.59 and 1.07 and 1: fold change [5, 15]
5390 and 3260 and 8210: cell count [5, 17]

CCCCCCCCCCCCC/C=C/[C@@H](O)[C@H](CO)NC(C)=O
5360 and 6170 and 8250: cell count [5, 16]
inactive: survival [10] 95 | remaining activity [4] 114% | fold change [5, 14] 0.919 and 1.02 and 0.95 | fold fluorescence [6] 5.52 | z-score [8] -1.23
1.09 and 0.67 and 0.924: fold change [5, 15]
5840 and 6040 and 8680: cell count [5, 17]

CC(C)(C)c1ccc(S(=O)(=O)/C=C/C#N)cc1
0.975 and 1.39: fold change [5, 15]
6870: cell count [11]
4060 and 2060: cell count [5, 17]
inactive: period change [1] -0.05 h | inhibition [2] -4% | fluorescence ratio (interference) [3] 0.9 | remaining activity [4] 114% | fold change [5, 14] 0.996 and 0.965 | plate-normalised HSF1 focus index [11] 0.733 | outcome [7] | z-score [8] -1.5 and -1.04
-5.26: SSMD [11]
4040 and 1980: cell count [5, 16]

CC(C)(C)c1cc(O)c(C(C)(C)C)cc1O
1.08 and 0.716: fold change [5, 15]
1530 and 6190: cell count [5, 16]
1390 and 6820: cell count [5, 17]
inactive: remaining activity [4] 129% | fold change [5, 14] 1.1 and 0.907 | fold fluorescence [6] 11.1 [at 224.9 µM] | z-score [8] -0.7

CN(C)CCCn1cc(C2=C(c3c[nH]c4ccccc34)C(=O)NC2=O)c2ccccc21
inactive: survival [10] 60.4 | parasite load remaining [12] 40.8% | remaining activity [4] 99.8% | fold change [5, 14] 1.07 and 1 and 1.3 | fold fluorescence [6] 5.95 [at 121.2 µM] | z-score [9, 18] -0.455 | viability ([13]; at 0.000305 µM, OCI-C5x cells, with rucaparib 10 µM, 100% = cells with rucaparib alone) 111% | viability ([13]; at 0.000305 µM, OCI-C5x cells, without rucaparib) 113% | viability ([13]; at 0.00122 µM, OCI-C5x cells, with rucaparib 10 µM, 100% = cells with rucaparib alone) 124% | viability ([13]; at 0.00122 µM, OCI-C5x cells, without rucaparib) 118% | viability ([13]; at 0.00122 µM, OCI-P5x cells, with rucaparib 20 µM, 100% = cells with rucaparib alone) 102% | viability ([13]; at 0.00488 µM, OCI-C5x cells, with rucaparib 10 µM, 100% = cells with rucaparib alone) 118% | viability ([13]; at 0.00488 µM, OCI-C5x cells, without rucaparib) 118% | viability ([13]; at 0.00488 µM, OCI-P5x cells, with rucaparib 20 µM, 100% = cells with rucaparib alone) 104% | viability ([13]; at 0.00488 µM, OCI-P5x cells, without rucaparib) 101% | viability ([13]; at 0.0195 µM, OCI-C5x cells, with rucaparib 10 µM, 100% = cells with rucaparib alone) 118% | viability ([13]; at 0.0195 µM, OCI-C5x cells, without rucaparib) 108% | viability ([13]; at 0.0195 µM, OCI-P5x cells, with rucaparib 20 µM, 100% = cells with rucaparib alone) 103% | viability ([13]; at 0.0195 µM, OCI-P5x cells, without rucaparib) 105% | viability ([13]; at 0.0781 µM, OCI-C5x cells, with rucaparib 10 µM, 100% = cells with rucaparib alone) 113% | viability ([13]; at 0.0781 µM, OCI-C5x cells, without rucaparib) 120% | viability ([13]; at 0.0781 µM, OCI-P5x cells, with rucaparib 20 µM, 100% = cells with rucaparib alone) 101% | viability ([13]; at 0.0781 µM, OCI-P5x cells, without rucaparib) 105% | viability ([13]; at 0.313 µM, OCI-C5x cells, with rucaparib 10 µM, 100% = cells with rucaparib alone) 120% | viability ([13]; at 0.313 µM, OCI-C5x cells, without rucaparib) 134% | viability ([13]; at 0.313 µM, OCI-P5x cells, with rucaparib 20 µM, 100% = cells with rucaparib alone) 108% | viability ([13]; at 0.313 µM, OCI-P5x cells, without rucaparib) 109% | viability ([13]; at 1.25 µM, OCI-C5x cells, with rucaparib 10 µM, 100% = cells with rucaparib alone) 122% | viability ([13]; at 1.25 µM, OCI-C5x cells, without rucaparib) 130% | viability ([13]; at 1.25 µM, OCI-P5x cells, with rucaparib 20 µM, 100% = cells with rucaparib alone) 116% | viability ([13]; at 1.25 µM, OCI-P5x cells, without rucaparib) 109% | viability ([13]; at 5 µM, OCI-C5x cells, with rucaparib 10 µM, 100% = cells with rucaparib alone) 109% | viability ([13]; at 5 µM, OCI-C5x cells, without rucaparib) 146% | viability ([13]; at 5 µM, OCI-P5x cells, with rucaparib 20 µM, 100% = cells with rucaparib alone) 101% | viability ([13]; at 5 µM, OCI-P5x cells, without rucaparib) 105% | z-score [8] -0.475
-0.16: z-score [9, 19]
1100 and 5040 and 3620: cell count [5, 17]
0.742 and 0.718 and 1.02: fold change [5, 15]
1180 and 5040 and 4700: cell count [5, 16]
active: viability ([13]; at 0.000305 µM, OCI-P5x cells, with rucaparib 20 µM, 100% = cells with rucaparib alone) 94.2% | viability ([13]; at 0.000305 µM, OCI-P5x cells, without rucaparib) 96.8% | viability ([13]; at 0.00122 µM, OCI-P5x cells, without rucaparib) 96%
101%: viability [12]

Cc1ccc(O)c(N=Nc2ccccc2)n1
inactive: period change [1] -0.01 h | inhibition [2] 1% | fluorescence ratio (interference) [3] 0.9 | remaining activity [4] 110% | fold change [5, 14] 0.956 and 0.932 | outcome [7] | z-score [8] 1.16 and 0.96
10100 and 8850: cell count [5, 16]
0.751 and 0.659: fold change [5, 15]
10500 and 9490: cell count [5, 17]
